Bead autofluor – flagged as autofluorescent in microsphere protease counterscreen; compound autofluorescence counterscreen, microsphere flow cytometry; stronger effect = higher value; fluorescence intensity (concentration not given with the values); actives 3.1% (n = 360,000); AID 624483; in the data active means fluorescence intensity above about 16000; inconclusive means no clear call, values can overlap the other calls
PriA SSB inh – blocks PriA binding to SSB C-terminal tail; AlphaScreen SSBct-PriA binding, biotinylated peptide; actives 0.6% (n = 430,000); AID 1272365; inhibition, % at 33 µM; in the data active means inhibition mostly above about 37%, no sharp cut-off; inactive means mostly below about 20%;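 further: plate controls were negative control peptide for no effect and reference peptide for full effect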
BoNT-F LC inh – inhibitors of Botulinum neurotoxin F light chain protease; Multiplex microsphere protease cleavage assay, flow cytometry; inhibition, % at 10 µM; actives 0.22% (n = 360,000); in the data active means inhibition above about 35%, passing the limit was not always enough; inconclusive means no clear call, values can overlap the other calls; further: plate controls were buffer without enzyme for full effect and enzyme alone for no effect
Anthrax LF prot – inhibitors of Bacillus anthracis lethal factor protease; multiplex microsphere protease cleavage assay, LF; inhibition, % at 10 µM; actives 0.12% (n = 360,000); AID 588501; further: plate controls were buffer without enzyme for full effect and enzyme alone for no effect
BoNT-A LC inh2 – inhibitors of Botulinum neurotoxin A light chain protease; multiplex microsphere protease substrate cleavage, flow cytometry; inhibition, % at 10 µM; actives 0.17% (n = 360,000); further: plate controls were buffer without enzyme for full effect and enzyme alone for no effect
* = called active by the depositor; ! = not active in a repeat. Sampled rows, rich in hits. Any-hit rate of the full collection: about 3.1%. Unless noted, no stated cut-off is given here; in the data, active means inhibition above about 30%; inconclusive means no clear call, values can overlap the other calls; inactive means below that.

What do the screens show for `COc1ccc(-n2c(C)nn(C)c2=O)c(OC)c1`?
Bead autofluor: 18468*; PriA SSB inh: -5; BoNT-F LC inh: 3; Anthrax LF prot: -8; BoNT-A LC inh2: inconclusive

Results for CNc1ncnc2c1cnn2-c1ccccc1 ?
PriA SSB inh: 21

Results for CCOc1ccc2cc(C#N)c(SCC(=O)N3CCC(C)CC3)nc2c1 ?
Bead autofluor: 23801*; PriA SSB inh: 6; BoNT-F LC inh: -2; Anthrax LF prot: 2; BoNT-A LC inh2: -2

Results for O=C(Nc1cccc(C(=O)O)c1)/C(=C\c1ccccc1)NC(=O)c1ccccc1Cl ?
Bead autofluor: 5393; PriA SSB inh: -10; BoNT-F LC inh: 41*; Anthrax LF prot: 2; BoNT-A LC inh2: 4

Results for C=CCNC(=O)c1ccc(N(C)S(=O)(=O)c2ccc(OC)cc2)cc1 ?
Bead autofluor: 16765*; PriA SSB inh: -2; BoNT-F LC inh: -4; Anthrax LF prot: 0; BoNT-A LC inh2: -2

How did c1ccc(Nc2cc(-c3ccccc3)nc3ncnn23)cc1 do in these assays?
Bead autofluor: 16695*; PriA SSB inh: 8; BoNT-F LC inh: -5; Anthrax LF prot: -4; BoNT-A LC inh2: inconclusive

What do the screens show for `COc1ccc(N2C3=[N+](CCCC3)CC2(C)O)cc1` (stereo unspecified)?
Bead autofluor: 16662*; PriA SSB inh: -14; BoNT-F LC inh: -4; Anthrax LF prot: -4; BoNT-A LC inh2: -3

How did CCOc1ccccc1NC(=S)NCc1ccco1 do in these assays?
Bead autofluor: 22578*; PriA SSB inh: 6; BoNT-F LC inh: -1; Anthrax LF prot: 0; BoNT-A LC inh2: 0

Results for COc1ccc(S(=O)(=O)NCc2ccsc2)cc1OC ?
PriA SSB inh: -10

How did CN(CC(=O)Nc1ccc(C#N)cc1)Cc1ccc(Cl)cc1Cl do in these assays?
Bead autofluor: 22298*; PriA SSB inh: -8; BoNT-F LC inh: -1; Anthrax LF prot: -1; BoNT-A LC inh2: -1

What do the screens show for `CC1CN(CC(=O)Nc2sccc2C#N)CC(C)O1` (stereo unspecified)?
PriA SSB inh: 5

What do the screens show for `Cc1cccc(C)c1NC(=O)c1cccn(Cc2ccc3c(c2)OC(F)(F)O3)c1=O`?
Bead autofluor: 16867*; PriA SSB inh: -18; BoNT-F LC inh: 7; Anthrax LF prot: -13; BoNT-A LC inh2: 10

How did O=C(O)C(c1ccccc1)N1C(=O)/C(=C\c2ccc(-c3ccccc3Cl)o2)SC1=S (stereo unspecified) do in these assays?
Bead autofluor: 3117; PriA SSB inh: 0; BoNT-F LC inh: 9; Anthrax LF prot: 18; BoNT-A LC inh2: 41*

How did CCc1cc(C(=O)NNC(=S)NC(C)c2ccccc2)cs1 (stereo unspecified) do in these assays?
Bead autofluor: 16961*; PriA SSB inh: -2; BoNT-F LC inh: -4; Anthrax LF prot: -5; BoNT-A LC inh2: -2

Results for O=c1[nH]c2ccc(S(=O)(=O)Nc3ccccc3O)cc2[nH]1 ?
Bead autofluor: 3478; PriA SSB inh: -10; BoNT-F LC inh: -1; Anthrax LF prot: 15; BoNT-A LC inh2: 2

How did O=C(CC(C(=O)N1CCc2ccccc21)n1ccnc1)NCc1cccnc1 (stereo unspecified) do in these assays?
Bead autofluor: 11226; PriA SSB inh: -2; BoNT-F LC inh: 0; Anthrax LF prot: -5; BoNT-A LC inh2: 0

Results for O=C(NC[C@H]1CCCN1c1ccccc1)c1ccccc1Br ?
PriA SSB inh: 9

How did O=C(CC1NCCNC1=O)Nc1ccc2c(c1)OCO2 (stereo unspecified) do in these assays?
Bead autofluor: 22917*; PriA SSB inh: -6; BoNT-F LC inh: -8; Anthrax LF prot: -5; BoNT-A LC inh2: -2

What do the screens show for `O=C(c1cc(-c2cccs2)nc2ccccc12)N1CCN(S(=O)(=O)c2ccccc2)CC1`?
Bead autofluor: 16484*; PriA SSB inh: -6; BoNT-F LC inh: 3; Anthrax LF prot: -3; BoNT-A LC inh2: 0

Results for CC1Cc2ccccc2N1C(=O)CSc1nnc(-c2ccccc2)c(-c2ccccc2)n1 (stereo unspecified) ?
Bead autofluor: 16388*; PriA SSB inh: 10; BoNT-F LC inh: inconclusive; Anthrax LF prot: inconclusive; BoNT-A LC inh2: inconclusive

Results for Cc1noc(C2CCCN2C(=O)c2ccc3ccccc3n2)n1 (stereo unspecified) ?
PriA SSB inh: -29

Results for CCCn1c(N)c(N(CCOC)C(=O)CSCC(=O)Nc2cccc(C)c2)c(=O)[nH]c1=O ?
PriA SSB inh: 6

Results for CC(=O)Nc1ccccc1C ?
Bead autofluor: 5738; PriA SSB inh: -10; BoNT-F LC inh: 0; Anthrax LF prot: -4; BoNT-A LC inh2: 0

Results for CCN(Cc1ccccc1)S(=O)(=O)c1ccc(C(=O)N(CCCN(C)C)c2nc3cc(OC)ccc3s2)cc1 ?
Bead autofluor: 5498; PriA SSB inh: 51*!; BoNT-F LC inh: -6; Anthrax LF prot: -5; BoNT-A LC inh2: -2

What do the screens show for `Cc1cc(C)cc(NC(=O)CSc2nnc(-c3ccccc3Br)o2)c1`?
Bead autofluor: 21943*; PriA SSB inh: -35; BoNT-F LC inh: 1; Anthrax LF prot: -2; BoNT-A LC inh2: 1

How did CC(=O)Nc1cccc(NC(=O)CSc2nc(CC(=O)NCc3ccco3)cs2)c1 do in these assays?
PriA SSB inh: -3

Results for COc1cccc(N=c2oc3ccc(OC)cc3cc2-c2nc3ccccc3[nH]2)c1 ?
Bead autofluor: 3835; PriA SSB inh: -3; BoNT-F LC inh: 0; Anthrax LF prot: -1; BoNT-A LC inh2: 0

What do the screens show for `COc1ccc(CC(=O)Nc2ccc3c(c2)N(C(=O)c2cccs2)CC3)cc1OC`?
PriA SSB inh: 6

Results for CCOC(=O)C1=C(c2ccccc2)Nc2ncnn2C1c1cc(OC)ccc1OC (stereo unspecified) ?
Bead autofluor: 21867*; PriA SSB inh: -3; BoNT-F LC inh: 2; Anthrax LF prot: 2; BoNT-A LC inh2: 1

What do the screens show for `CCN1CCN(CC(O)COc2ccc(Cl)cc2)CC1` (stereo unspecified)?
Bead autofluor: 2441; PriA SSB inh: -10; BoNT-F LC inh: 6; Anthrax LF prot: 1; BoNT-A LC inh2: 0

What do the screens show for `Cc1cc(C)c2c(n1)nn1c(NC[C@H]3CCCO3)cc(C)nc21`?
PriA SSB inh: -15

How did Cc1cccc(NC(=O)C2CC(=O)OC23CCCCC3)c1 (stereo unspecified) do in these assays?
Bead autofluor: 4534; PriA SSB inh: 5; BoNT-F LC inh: 5; Anthrax LF prot: 1; BoNT-A LC inh2: 0

How did COc1ccc(/C=C2/SC(=S)N(CCC(=O)O)C2=O)cc1 do in these assays?
Bead autofluor: 21113*; PriA SSB inh: -6; BoNT-F LC inh: -1; Anthrax LF prot: -2; BoNT-A LC inh2: -2

How did CSc1ccccc1NC(=O)C(=O)NCC(c1ccc2c(c1)CCN2C)N1CCCC1 (stereo unspecified) do in these assays?
PriA SSB inh: -11

What do the screens show for `CC(=O)c1c(C(C)=O)c(C)n(-c2nc(-c3ccc(Br)cc3)c(C)s2)c1C`?
Bead autofluor: 17033*; PriA SSB inh: -11; BoNT-F LC inh: -8; Anthrax LF prot: -10; BoNT-A LC inh2: -3

How did O=C(CN1CC(c2nc(-c3ccco3)no2)C1)N1CCCc2ccccc21 do in these assays?
PriA SSB inh: 0

Results for CCCN1CCCc2cc(CCNS(=O)(=O)c3ccc(NC(=O)C(C)C)cc3)ccc21 ?
PriA SSB inh: 60*

What do the screens show for `CC(C)c1nnc(C2CCN(S(=O)(=O)N(C)C)CC2)o1`?
PriA SSB inh: -14
